Experimental data: the supplement of paper PMC11732987, “Enantioselective OTUD7B fragment discovery through chemoproteomics screening and high-throughput optimisation” (Communications Chemistry, 2025)
Unmarked numbers belong to inactive results.

Legend:
Test in all cases: log2 ratio of Biotin-Ahx-Ub-VS probe labelling (fragment/DMSO); higher = less target engagement (more negative = stronger competition), active = hit call of the paper (q ≤ 0.05, log2 ratio ≤ -1)
Settings in all cases: compound concentration: 200 uM; treatment time: 3 h
USP19 = target: T1, USP19 (UniProt O94966)
T1 sequence (whole entry): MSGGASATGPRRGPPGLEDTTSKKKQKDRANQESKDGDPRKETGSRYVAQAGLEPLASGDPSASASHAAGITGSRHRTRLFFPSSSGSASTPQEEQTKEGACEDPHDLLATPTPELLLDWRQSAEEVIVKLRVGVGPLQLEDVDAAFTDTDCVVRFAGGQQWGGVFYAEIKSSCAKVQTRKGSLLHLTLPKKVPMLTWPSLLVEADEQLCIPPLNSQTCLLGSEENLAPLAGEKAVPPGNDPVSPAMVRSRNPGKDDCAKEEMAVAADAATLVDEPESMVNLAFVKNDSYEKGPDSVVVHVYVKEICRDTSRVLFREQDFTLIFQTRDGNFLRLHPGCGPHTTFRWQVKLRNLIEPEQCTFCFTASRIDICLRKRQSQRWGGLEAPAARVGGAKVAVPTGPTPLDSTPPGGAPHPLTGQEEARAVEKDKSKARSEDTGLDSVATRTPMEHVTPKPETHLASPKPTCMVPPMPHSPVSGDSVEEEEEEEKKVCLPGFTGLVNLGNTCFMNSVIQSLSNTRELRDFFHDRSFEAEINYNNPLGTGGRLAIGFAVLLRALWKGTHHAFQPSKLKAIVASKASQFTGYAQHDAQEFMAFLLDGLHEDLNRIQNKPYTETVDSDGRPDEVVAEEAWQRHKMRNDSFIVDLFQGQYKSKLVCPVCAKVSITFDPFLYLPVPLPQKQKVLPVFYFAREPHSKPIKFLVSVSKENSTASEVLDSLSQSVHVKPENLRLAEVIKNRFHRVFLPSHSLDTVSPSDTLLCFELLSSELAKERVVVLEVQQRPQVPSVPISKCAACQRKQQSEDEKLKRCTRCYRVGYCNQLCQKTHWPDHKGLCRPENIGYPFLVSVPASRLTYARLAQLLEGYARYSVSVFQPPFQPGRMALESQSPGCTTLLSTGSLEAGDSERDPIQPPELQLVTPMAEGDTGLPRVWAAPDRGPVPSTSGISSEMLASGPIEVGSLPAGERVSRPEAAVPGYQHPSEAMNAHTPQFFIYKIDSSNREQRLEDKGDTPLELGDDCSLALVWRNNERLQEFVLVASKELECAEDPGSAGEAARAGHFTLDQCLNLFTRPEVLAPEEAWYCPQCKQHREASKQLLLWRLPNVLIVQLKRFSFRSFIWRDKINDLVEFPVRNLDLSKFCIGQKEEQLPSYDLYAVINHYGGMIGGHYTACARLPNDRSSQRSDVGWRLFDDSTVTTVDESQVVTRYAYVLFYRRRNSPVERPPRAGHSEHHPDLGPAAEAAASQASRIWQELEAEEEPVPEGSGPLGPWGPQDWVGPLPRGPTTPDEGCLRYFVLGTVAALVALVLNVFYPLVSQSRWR
In short: (§1)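 HEK293T lysate in Tris/CHAPS/IGEPAL buffer with protease inhibitors (495 µg per sample) was given fragment at 200 µM or vehicle for 3 h, in triplicate. It then received Biotin-Ahx-Ub-VS at 0.5 µM final for 1 h. Labelled DUBs were NeutrAvidin-enriched, digested with LysC and trypsin, and run by diaPASEF LC-MS/MS. Values are average log2 fragment/vehicle ratios by unpaired t-test on global-median-normalised Spectronaut quantities of proteins with ≥2 unique peptides.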

USP24 = USP24 (UniProt Q9UPU5)
In short: as §1

USP25 = target: T2, USP25 (UniProt Q9UHP3)
T2 sequence (whole entry): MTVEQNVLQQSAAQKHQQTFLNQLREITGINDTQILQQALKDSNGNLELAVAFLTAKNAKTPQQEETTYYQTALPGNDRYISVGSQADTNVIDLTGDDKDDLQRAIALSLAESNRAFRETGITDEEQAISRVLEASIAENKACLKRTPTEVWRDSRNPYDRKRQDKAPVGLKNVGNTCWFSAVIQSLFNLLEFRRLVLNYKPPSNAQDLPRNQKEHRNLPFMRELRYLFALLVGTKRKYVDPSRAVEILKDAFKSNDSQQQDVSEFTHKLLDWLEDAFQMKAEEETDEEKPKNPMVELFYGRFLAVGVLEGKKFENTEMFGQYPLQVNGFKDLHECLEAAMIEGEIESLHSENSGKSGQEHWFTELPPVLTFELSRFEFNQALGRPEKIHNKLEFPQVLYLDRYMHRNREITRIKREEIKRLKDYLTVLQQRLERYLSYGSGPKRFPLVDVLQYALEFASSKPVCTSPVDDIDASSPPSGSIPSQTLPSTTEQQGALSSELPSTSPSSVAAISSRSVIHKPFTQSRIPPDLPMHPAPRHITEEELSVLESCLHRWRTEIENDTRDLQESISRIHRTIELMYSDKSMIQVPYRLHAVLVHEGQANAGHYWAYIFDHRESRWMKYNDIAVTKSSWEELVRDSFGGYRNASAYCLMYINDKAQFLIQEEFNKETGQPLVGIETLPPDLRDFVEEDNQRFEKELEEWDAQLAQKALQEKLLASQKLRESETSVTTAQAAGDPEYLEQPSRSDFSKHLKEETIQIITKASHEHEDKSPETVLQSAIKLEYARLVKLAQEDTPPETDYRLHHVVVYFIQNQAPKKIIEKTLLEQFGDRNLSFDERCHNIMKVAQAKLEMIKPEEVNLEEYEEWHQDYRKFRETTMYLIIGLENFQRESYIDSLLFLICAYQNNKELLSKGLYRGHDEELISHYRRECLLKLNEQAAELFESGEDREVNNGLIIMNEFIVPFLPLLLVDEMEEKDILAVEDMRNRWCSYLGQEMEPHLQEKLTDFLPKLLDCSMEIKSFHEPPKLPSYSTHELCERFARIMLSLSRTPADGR
In short: as §1

USP28 = target: T3, USP28 (UniProt Q96RU2)
T3 sequence (whole entry): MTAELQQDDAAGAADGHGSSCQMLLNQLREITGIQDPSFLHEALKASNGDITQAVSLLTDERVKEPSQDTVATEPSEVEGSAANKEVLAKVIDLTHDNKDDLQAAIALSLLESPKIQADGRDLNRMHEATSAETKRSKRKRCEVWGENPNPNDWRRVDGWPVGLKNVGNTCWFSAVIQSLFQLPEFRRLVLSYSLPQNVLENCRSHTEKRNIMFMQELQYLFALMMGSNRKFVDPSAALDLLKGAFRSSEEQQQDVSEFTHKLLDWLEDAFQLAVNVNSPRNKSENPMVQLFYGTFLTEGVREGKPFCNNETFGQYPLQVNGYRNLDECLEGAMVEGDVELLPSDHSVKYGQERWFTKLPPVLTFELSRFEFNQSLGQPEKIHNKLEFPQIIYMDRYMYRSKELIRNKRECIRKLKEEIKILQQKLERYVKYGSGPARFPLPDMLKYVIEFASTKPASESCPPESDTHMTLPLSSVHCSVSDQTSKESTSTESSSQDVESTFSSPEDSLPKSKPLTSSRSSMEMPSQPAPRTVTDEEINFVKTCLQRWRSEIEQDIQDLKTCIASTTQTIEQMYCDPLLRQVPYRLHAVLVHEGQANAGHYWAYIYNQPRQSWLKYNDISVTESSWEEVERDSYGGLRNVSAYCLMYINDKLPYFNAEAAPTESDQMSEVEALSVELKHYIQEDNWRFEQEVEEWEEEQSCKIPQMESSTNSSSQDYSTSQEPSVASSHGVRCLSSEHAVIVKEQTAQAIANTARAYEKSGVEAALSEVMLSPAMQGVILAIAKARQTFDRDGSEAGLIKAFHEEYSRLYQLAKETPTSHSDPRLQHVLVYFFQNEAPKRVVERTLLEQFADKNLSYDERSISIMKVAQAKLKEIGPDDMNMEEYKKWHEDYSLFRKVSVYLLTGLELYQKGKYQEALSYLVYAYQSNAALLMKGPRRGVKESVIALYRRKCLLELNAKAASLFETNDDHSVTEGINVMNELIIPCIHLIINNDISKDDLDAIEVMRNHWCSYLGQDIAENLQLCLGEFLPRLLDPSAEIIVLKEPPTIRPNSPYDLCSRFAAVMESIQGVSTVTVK
In short: as §1

Sequence of USP24 (Q9UPU5 whole entry): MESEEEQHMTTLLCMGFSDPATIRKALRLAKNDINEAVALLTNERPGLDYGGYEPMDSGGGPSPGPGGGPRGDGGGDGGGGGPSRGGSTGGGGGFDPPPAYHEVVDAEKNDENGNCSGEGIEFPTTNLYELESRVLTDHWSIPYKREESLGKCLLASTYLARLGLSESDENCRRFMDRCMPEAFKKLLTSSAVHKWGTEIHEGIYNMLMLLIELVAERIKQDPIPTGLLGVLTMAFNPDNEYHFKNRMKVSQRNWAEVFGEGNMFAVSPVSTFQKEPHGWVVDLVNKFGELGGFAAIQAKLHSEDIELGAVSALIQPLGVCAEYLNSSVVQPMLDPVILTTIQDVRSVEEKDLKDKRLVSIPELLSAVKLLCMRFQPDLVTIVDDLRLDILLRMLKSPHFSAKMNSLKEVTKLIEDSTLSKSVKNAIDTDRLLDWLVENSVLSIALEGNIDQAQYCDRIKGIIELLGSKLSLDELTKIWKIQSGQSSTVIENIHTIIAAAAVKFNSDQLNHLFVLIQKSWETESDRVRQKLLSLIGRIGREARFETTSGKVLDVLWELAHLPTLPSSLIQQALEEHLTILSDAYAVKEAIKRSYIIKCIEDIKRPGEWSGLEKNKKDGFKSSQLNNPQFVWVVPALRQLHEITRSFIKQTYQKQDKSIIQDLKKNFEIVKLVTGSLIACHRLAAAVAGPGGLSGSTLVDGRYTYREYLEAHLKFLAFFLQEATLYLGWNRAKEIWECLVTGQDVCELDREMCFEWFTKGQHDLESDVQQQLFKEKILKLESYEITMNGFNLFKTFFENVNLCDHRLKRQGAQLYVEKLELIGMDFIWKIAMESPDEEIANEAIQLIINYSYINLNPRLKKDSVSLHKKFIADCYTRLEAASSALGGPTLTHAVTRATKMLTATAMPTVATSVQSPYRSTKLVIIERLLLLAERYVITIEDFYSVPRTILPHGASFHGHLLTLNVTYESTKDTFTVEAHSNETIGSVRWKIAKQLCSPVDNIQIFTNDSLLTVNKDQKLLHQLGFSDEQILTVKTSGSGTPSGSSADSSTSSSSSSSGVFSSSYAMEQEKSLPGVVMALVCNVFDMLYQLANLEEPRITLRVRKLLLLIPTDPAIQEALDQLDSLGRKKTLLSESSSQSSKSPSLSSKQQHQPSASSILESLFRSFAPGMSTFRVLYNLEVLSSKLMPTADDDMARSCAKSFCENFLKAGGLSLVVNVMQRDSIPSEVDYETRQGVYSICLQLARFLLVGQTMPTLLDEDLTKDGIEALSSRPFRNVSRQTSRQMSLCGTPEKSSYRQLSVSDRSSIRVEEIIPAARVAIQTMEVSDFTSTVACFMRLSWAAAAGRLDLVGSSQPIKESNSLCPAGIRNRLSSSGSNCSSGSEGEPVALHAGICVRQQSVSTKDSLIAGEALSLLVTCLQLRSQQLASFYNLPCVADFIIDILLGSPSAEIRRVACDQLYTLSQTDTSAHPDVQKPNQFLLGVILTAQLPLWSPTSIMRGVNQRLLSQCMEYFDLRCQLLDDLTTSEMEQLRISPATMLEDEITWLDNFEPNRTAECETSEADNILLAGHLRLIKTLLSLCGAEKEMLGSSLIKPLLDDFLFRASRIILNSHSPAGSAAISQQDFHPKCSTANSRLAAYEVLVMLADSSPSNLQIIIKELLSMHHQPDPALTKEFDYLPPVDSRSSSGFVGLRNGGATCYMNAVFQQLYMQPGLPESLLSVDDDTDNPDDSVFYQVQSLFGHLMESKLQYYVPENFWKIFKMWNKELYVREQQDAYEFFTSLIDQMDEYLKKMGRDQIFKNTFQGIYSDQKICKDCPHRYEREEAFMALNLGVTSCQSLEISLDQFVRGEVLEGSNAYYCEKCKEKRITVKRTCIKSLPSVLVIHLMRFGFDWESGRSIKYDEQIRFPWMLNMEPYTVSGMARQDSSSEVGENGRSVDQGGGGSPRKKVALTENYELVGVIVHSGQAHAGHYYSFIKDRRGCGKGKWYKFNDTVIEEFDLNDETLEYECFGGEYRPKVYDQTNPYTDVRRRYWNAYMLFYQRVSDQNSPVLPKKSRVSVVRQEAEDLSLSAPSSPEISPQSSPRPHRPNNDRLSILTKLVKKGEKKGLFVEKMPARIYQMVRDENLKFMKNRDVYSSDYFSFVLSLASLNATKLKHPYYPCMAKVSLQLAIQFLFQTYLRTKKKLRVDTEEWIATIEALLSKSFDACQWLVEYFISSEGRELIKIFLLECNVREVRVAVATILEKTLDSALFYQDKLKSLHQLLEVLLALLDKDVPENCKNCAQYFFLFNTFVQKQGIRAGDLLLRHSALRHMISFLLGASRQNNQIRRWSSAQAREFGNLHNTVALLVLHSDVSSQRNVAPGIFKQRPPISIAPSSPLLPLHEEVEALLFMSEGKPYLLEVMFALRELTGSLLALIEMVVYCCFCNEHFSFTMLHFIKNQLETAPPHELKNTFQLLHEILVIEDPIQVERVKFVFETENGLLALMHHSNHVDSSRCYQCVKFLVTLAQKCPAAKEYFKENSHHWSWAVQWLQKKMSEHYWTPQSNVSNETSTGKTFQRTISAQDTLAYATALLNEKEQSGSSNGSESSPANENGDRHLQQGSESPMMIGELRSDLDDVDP

In the case of `O=C(CCl)N1CCc2[nH]c3ccccc3c2C1`, the “log2 ratio of Biotin-Ahx-Ub-VS probe labelling” value (“log2 ratio” for short) (USP19) is reported as -0.968, the “log2 ratio” value (USP24) is reported as -1.93 (active) and the “log2 ratio” value (USP25) is reported as -0.589. For the same molecule, the “log2 ratio” value (USP28) was -0.765.
